In publication PMC4552634, “A New Set of Chemical Starting Points with Plasmodium falciparum Transmission-Blocking Potential for Antimalarial Drug Discovery” (PLoS ONE, 2015):
Hit rate of the full screen: of about 13,000 compounds, about 3,200 (25%) showed an effect of 50% or more. The list shows a part of the results.

Each molecule was assayed on P. falciparum stage V gametocytes. Details: 48 h, 5 µM; inhibitor.
Set-up: BacTiter-Glo ATP luminescence viability of purified stage V gametocytes in 384-well plates, per cent inhibition versus DMSO

Compound	% Inhibition
CNCCNCc1cccc(-c2ccc(-c3nc4ccc(C(F)(F)F)cc4[nH]3)cc2)c1 [TCMDC-132834]	79.7%
Cn1cncc1-c1ccc2c(-c3ccsc3)cnc(N)c2c1 [TCMDC-135368]	3.201%
Cc1cccc2[nH]c(-c3cccc(-c4ccc(NC(=O)Cc5ccccn5)cc4)c3)nc12 [TCMDC-132178]	-17.95%
COc1ccc(-n2cc(CNCCCn3ccnc3)c(-c3cccc(F)c3)n2)cc1 [TCMDC-124651]	46.38%
O=S(=O)(Nc1cc2c(cc1OCCCN1CCCCC1)CCNCC2)c1ccc(-c2ccc(Cl)cc2)cc1 [TCMDC-141753]	106.2%
CCNc1cc(C(=O)N[C@@H](Cc2ccccc2)[C@H](O)CN[C@@H](C)c2ccccc2)cc(N2CCCC2=O)c1 [TCMDC-138823]	8.317%
CC(=O)Oc1cc(OCc2ccccc2)c(OC(C)=O)c(OCc2ccccc2)c1 [TCMDC-123938]	-24.96%
CN(C)CCOc1ccc2c(c1)CN(C)CC2c1ccccc1 (stereo not drawn) [TCMDC-131410]	7.627%
CCn1c(Cc2ccccc2)nnc1SCC(=O)N1c2ccccc2Sc2ccccc21 [TCMDC-124373]	-22.31%
NC(N)=NC(=O)Nc1cc(Br)c(Cl)c(C(F)(F)F)c1 [TCMDC-137513]	-25.86%
Cc1cnc(N2CCN(CC3CCN(C)CC3)CC2)nc1Oc1ccc(-n2ccnc2)cc1 [TCMDC-132782]	41.72%
O=C1Nc2cccc3c2C1(CCCCCN1CCC(c2c[nH]c4ccncc24)CC1)CCC3 (stereo not shown) [TCMDC-140504]	73.67%
Cn1cc(Br)c(-c2cccc(Nc3ccnc4cc(-c5nccs5)ccc34)c2)n1 [TCMDC-138333]	50.96%
Cc1ccc2c(NN=Cc3cccc(Cl)c3)cc(C)nc2c1 [TCMDC-142064]	91.21%
O=C1Nc2cccc3c2C1(CCCCCN1CC=C(c2c[nH]c4ccccc24)CC1)CCC3 (stereo not shown) [TCMDC-140570]	20.32%
COc1cccc(NC(=O)c2cc(Br)cc(N3CCN(c4ccncc4)CC3)c2)c1 [TCMDC-135146]	1.077%
O=C(/C=C/c1ccc(Cl)c(Cl)c1)NC1CCC(CN2CCC(c3c[nH]c4cc(O)ccc34)CC2)CC1 (stereo not shown) [TCMDC-139642]	41.76%
CN1CCN(CC(=O)Nc2ccc(-c3csc(-c4nc5ccccc5[nH]4)c3)cc2)CC1 [TCMDC-132392]	-27.46%
COc1ccc2nccc([C@@H](O)CN3CCC(NC(=O)/C=C/c4ccc5[nH]c(=O)ccc5c4)CC3)c2c1 [TCMDC-141032]	-20.87%
COc1ccc(CN2CCC(CNCCc3c(Cl)cccc3Cl)CC2)cc1 [TCMDC-141345]	89.6%
CN(c1ccc2c(c1)nc(NC(=O)C1(c3cc(F)ccc3F)CC1)n2C)c1ccnc(Nc2cccc(CS(C)(=O)=O)c2)n1 [TCMDC-141964]	-60.83%
CN1CC=C(c2c[nH]c3ccc(Sc4ccccc4)cc23)CC1 [TCMDC-138969]	5.413%
COc1ccccc1N1CCN(Cc2c(O)ccc3cc(Br)ccc23)CC1 [TCMDC-123565]	17.32%
CCCCCCc1c(C)[nH]c2cc(OC)ccc2c1=O [TCMDC-138010]	73.98%

Compound	% Inhibition
Cc1nnc2c(NC(=O)NC3CCCC3)cc3ccc(-c4cccc(CN(C)C)c4)cc3n12 [TCMDC-136731]	62.95%
N#Cc1ccc2c(c1)CCN(CCC1CCC(NC(=O)/C=C/c3ccc(F)c4ccccc34)CC1)CC2 (stereo not shown) [TCMDC-139664]	-16.56%
c1ccc2c(C3CCN(CCCCOc4ccc5c(c4)CCN(C4CCC4)CC5)CC3)c[nH]c2c1 [TCMDC-136242]	103%
O=C(Nc1ccc(-c2nc3ccccc3[nH]2)cc1)c1cccc(S(=O)(=O)N2CCOCC2)c1 [TCMDC-125263]	-3.664%
O=C1COc2ccc(CNC3CCC(O)(CCc4ccnc5cc6c(cc45)OCCO6)CC3)nc2N1 (stereo not drawn) [TCMDC-141941]	32.09%
Cc1ccc(C)c(-n2c(SCC(=O)Nc3ccc(C(N)=O)cc3)nnc2-c2cccc(Cl)c2)c1 [TCMDC-124332]	36.9%
COc1ccc(N2CCN(CCCN3CCN(C(=O)c4ccc(/C=C/c5ccc(Cl)c(Cl)c5)cc4)CC3)CC2)c(OC)c1 [TCMDC-138215]	-35.25%
CCOC(=O)C1=C(C)N=c2sc(=Cc3cc(Cl)ccc3O)c(=O)n2C1c1ccc(OC)cc1 (stereo not drawn) [TCMDC-124112]	-5.89%
CCOc1ccc(N2C(N)=NC(N)=NC2(C)C)cc1 [TCMDC-124280]	3.734%
Cc1ccccc1C1CCN(C2CCC(NC(=O)c3ccc(-c4cccc(C(F)(F)F)c4)o3)CC2)CC1 (stereo not drawn) [TCMDC-134108]	57.44%
CN(C(=O)/C=C/c1ccccc1F)C1CCN(CCCCCNC(=O)/C=C/c2ccc(Cl)c(Cl)c2)CC1 [TCMDC-139992]	46.22%
COc1ccc(CNC2Cc3ccccc3C2)cc1-c1ccc(S(=O)(=O)NCCN2CCCC2)c(F)c1 [TCMDC-132266]	84.74%
CCCc1cc(Cc2cnc(N)nc2N)ccc1OCCCCCC(=O)O [TCMDC-137231]	-22.54%
CCOc1cc(C(=O)Nc2ccc3nc(N(CC)CC)cc(C)c3c2)cc(OCC)c1OCC [TCMDC-124008]	-7.565%
COc1ccc2nccc([C@@H](O)CN3CCC(NCc4cc5ccccc5cn4)CC3)c2n1 [TCMDC-140714]	12.93%
CON=C1CCC(Cn2ccnc2)(c2ccc(Cl)cc2Cl)CC1 (stereo not shown) [TCMDC-132070]	-6.365%
Brc1cc(Br)c2c(c1)C(NCCCNc1nc3ncccc3[nH]1)CCN2 (stereo not drawn) [TCMDC-140066]	-91.96%
O=C(Nc1ccc(OC2CCN(Cc3ccccc3)CC2)c(Cl)c1)c1ccsc1 [TCMDC-133989]	12.12%
O=C(Nc1ccc(Cl)cc1F)N[C@H]1CCN(CCCCCNC(=O)C2CC2c2ccc(Cl)c(Cl)c2)C1 (stereo partly drawn) [TCMDC-136269]	0.8246%
Cc1cc(=O)c(-c2ccc(OCc3ccc(Cl)cc3)cc2)c(C)[nH]1 [TCMDC-137399]	24.98%
CC(C)COc1ccc2ccccc2c1CNCCCCCCNCc1c(OCC(C)C)ccc2ccccc12 [TCMDC-137972]	129.3%
CN1CCN(c2ccc(-c3cccc(NC(=O)c4cccc(Cl)c4)c3)nn2)CC1 [TCMDC-125348]	20.42%
COc1ccc(F)cc1-c1ccc(C(=O)N2CCCN(c3ccc(C#N)cn3)CC2)cc1 [TCMDC-133385]	2.781%
Cc1ccc(Nc2nccc(NCC(O)c3cccc(C(F)(F)F)c3)n2)cc1 (stereo not shown) [TCMDC-136583]	-0.2999%

Compound	% Inhibition
CC(C)CNCc1cccc(-c2cccc(CNCCCN3CCN(C)CC3)c2)c1 [TCMDC-140483]	101.9%
COc1ccc(-c2ccc(NC(=O)c3ccc(C#N)cc3)cc2)cc1CN(C)CCN(C)C [TCMDC-132520]	27.11%
Nc1c2ccccc2nc2cc(Cl)ccc12 [TCMDC-141999]	16.16%
COc1ccc2nccc([C@@H](O)CN3CCC(NC(=O)/C=C/c4cc(F)cc(NC(C)=O)c4)CC3)c2c1 [TCMDC-141030]	-4.964%
CN(C)C(=O)c1ccc(CN(Cc2cccc(OC(C)(C)C)c2)Cc2ccc3c(c2)OCCO3)cc1 [TCMDC-136614]	66.69%
Fc1ccc(-c2cncc(-c3ccc(F)cc3)n2)cc1 [TCMDC-137988]	-9.929%
CC(C)N1CCN(CCCCNc2c3ccccc3nc3ccccc23)CC1 [TCMDC-137573]	93.57%
Cc1cc(Nc2cccc(C(F)(F)F)c2)nc(NCc2ccccc2)n1 [TCMDC-125566]	3.225%
O=C(Nc1cccc(OC2CCN(Cc3ccccc3)CC2)c1)c1ccc(Cl)c(Cl)c1 [TCMDC-139542]	5.419%
CC(=O)Nc1ccc(CN2CCC(NC(=O)c3ccc(-c4cccc(OC(C)C)c4)s3)CC2)cc1 [TCMDC-134335]	1.059%
Cc1nc(NCCCn2ccnc2)cc(-c2cncc(-c3ccc(OC(F)(F)F)cc3)c2)n1 [TCMDC-125423]	9.398%
O=C(Nc1ccc(-c2cccc(-c3nc4ccc(C(F)(F)F)cc4[nH]3)c2)cc1)c1ccc(=O)[nH]n1 [TCMDC-137032]	18.19%
COc1ccc(CNc2nccc3ccc(-c4ccc(N)nc4)cc23)cc1 [TCMDC-133418]	62.64%
C[C@@H](N=C(Nc1ccc(C#N)cc1O)Nc1ccccc1Cl)c1ccc(Br)cc1 [TCMDC-140257]	-91.02%
O=C1NC(=O)C(c2cccc(NC(=O)c3ccncc3)c2)=C1c1ccccc1 [TCMDC-140924]	2.839%
O=C1COC2(CN1C1CCN(Cc3ccc(O)cc3Cl)C1)c1ccccc1-c1ccccc12 (stereo not shown) [TCMDC-136341]	24.28%
CCc1c(CCNCCCC(C)CCNCCc2ccc(OC)c(OC)c2CC)ccc(OC)c1OC (stereo not shown) [TCMDC-132065]	107.6%
O=C(Nc1ccc2c(c1)OCO2)c1cc(-c2cccnc2)cnc1NCc1ccc2c(c1)OCO2 [TCMDC-136698]	-17.08%
COc1ccc(-c2cccc(NC(=O)c3ccc(C#N)cc3)c2)cc1CN1CCN(C)CC1 [TCMDC-132612]	-15.47%
CCCCCCCn1c(=N)n(CC(O)c2ccc(Cl)c(Cl)c2)c2ccccc21 (stereo not drawn) [TCMDC-124065]	113.9%
COC(=O)c1sc2ccccc2c1NC(=O)c1ccc(C)c(C)c1 [TCMDC-125650]	21.99%
O=C(Nc1ccc(C(F)(F)F)cc1)c1ccc(S(=O)(=O)NCC2CCCN(CC3CCCCC3)C2)cc1 (stereo not shown) [TCMDC-133680]	-21.48%
